According to PubChem BioAssay (NCATS):
Unmarked numbers belong to inactive results. Records with an inconclusive call do not appear. Calls of active or inactive are those of the source. Unless noted, calls come from the whole dose curve; as a rule, active = well fitted curve in either direction with a large enough effect (not every such curve was filed as active); inconclusive = small, poorly fitted or top-dose-only effect, or another doubt; inactive = flat fitted curve, though single readings scatter.

Legend:
[1] = biological target: Lysosomal acid glucosylceramidase (Homo sapiens) (UniProt P04062); assay: Glucocerebrosidase-p2 (AID 348; in the data active = potency below about 10 µM; note: potency is the fitted concentration of half-maximal effect); details: purified GBA, blue fluorogenic substrate, 40 min
In short: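 Normal human glucocerebrosidase (0.2 nM) with blue fluorogenic substrate (80 uM final) in citrate/phosphate pH 5.9 with 10mM sodium taurocholate, 0.01% tween-20; 40 min RT, NaOH/glycine stop; fluorescence Ex 365/Em 440; AC50 from a titration from 0.6 nM upwards.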

[2] = AP1 Signaling Pathway (AID 357); details: ME-180 AP-1-bla reporter, EGF-induced, beta-lactamase ratio, 5 h; at 7.69 µM (top of the series) unless noted;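 note: ME-180 reporter cells stimulated with EGF at its EC50 level; % is set by controls: 0 for no effect and ±100 for the full control effect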
In short: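 A ratiometric CCF4 readout (405 nm excitation; 460 and 530 nm emission) quantified AP-1-driven beta-lactamase in ME-180 cells after 5 h with compound and EC50 EGF; AC50 values were derived for activators and inhibitors.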

[3] = biological target: Cytochrome P450 1A2 (Homo sapiens) (UniProt P05177); assay: p450-cyp1a2 (AID 410; calls by dose curve; note: potency is the fitted concentration of half-maximal effect;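 for activity change, negative = inhibition: -100% = full effect of reference inhibitor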); details: recombinant CYP1A2, luciferin-ME demethylation, luminescence; series mostly up to 11.4 µM
In short: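 O-Demethylation of luciferin 6' methyl ether by human CYP1A2 is monitored as luciferase luminescence. Substrate sits at Km (100uM); enzyme is 20nM. Values are scaled to 57 uM furafylline as maximal inhibition.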

[4] = NFAT Signaling Pathway (AID 444); details: Jurkat NFAT-bla M1, carbachol, beta-lactamase ratio, 5 h; at 7.69 µM (top of the series) unless noted;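 note: carbachol stimulus at about its EC50 of 1 µM final; % is set by controls: 0 for no effect and ±100 for the full control effect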
In short: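 Jurkat cells carrying an NFAT-driven β-lactamase reporter and co-transfected muscarinic M1 receptor were treated with compound plus carbachol (1 uM final, an EC50 level) for 5 h at 37 °C. CCF4 loading followed for 1 h at RT; 460/530 nm ratio gave %activity.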

[5] = Stat Signaling Pathway (AID 446); details: ME-180 (cervical carcinoma) SIE beta-lactamase reporter, IL-6 stimulated, 5 h; at 7.69 µM (top of the series) unless noted;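 note: ME-180 cervical cancer cells given 40 pM IL-6 alongside compound; SIE-controlled beta-lactamase reporter measured as 460/530 nm FRET emission ratio; % is set by controls: 0 for no effect and ±100 for the full control effect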
In short: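 Compound effects on IL-6-induced STAT reporter activity were measured in ME-180 cells. After overnight culture, cells were co-treated with 40 pM IL-6 for 5 hrs before beta-lactamase substrate loading at room temperature.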

[6] = biological target: Mitogen-activated protein kinase 10 (Mus musculus) (UniProt Q61831); assay: JNK3 AlphaScreen Assay (AID 530); details: JNK3 lysate, c-Jun phosphorylation; series mostly up to 11.4 µM;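 note: kinase came from lysate of stimulated human HepG2 cells; signal reports phosphorylation of biotinylated GST-cJun 1-79 at Ser73 with 10 µM ATP; % is set by controls: 0 for no effect and ±100 for the full control effect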
In short: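 Phosphorylation of biotinylated GST-cJun(1-79) at Ser73 is measured by AlphaScreen proximity luminescence. Enzyme is JNK3 in HepG2 lysates activated with interleukin-1beta and tumor necrosis factor alpha; ATP is 10 uM final.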

[7] = biological target: 3',5'-cyclic-AMP phosphodiesterase 4B (Homo sapiens) (UniProt Q07343); assay: qHTS Assay for Inhibitors of PDE-IV (AID 607; active = well fitted activation curve with a large enough effect in the main read-out, with a control signal flat, not every such curve was filed as active; note: % of control where 0% means no effect); details: HEK293 ACTOne CNG channel cells, membrane potential fluorescence; series mostly up to 22.9 µM
In short: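 ACTOne HEK293 cells carry a modified cAMP-gated CNG channel and express endogenous PDE4; plated 1000 cells/well, compounds up to 22.9 uM final. Membrane-potential dye fluorescence (ex 535/em 590) was read; parental cells received 10 uM forskolin + 100 uM RO 20-1724.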

[8] = biological target: Cytochrome P450 3A4 (Homo sapiens) (UniProt P08684); assay: qHTS Assay for Inhibitors and Substrates of Cytochrome P450 3A4 (AID 884; active = well fitted curve in the direction sought with a large enough effect; an effect the other way counts as inactive or inconclusive; note: % is set by controls: 0 for no effect and ±100 for the full control effect; nearly all actives have a fitted effect of over 50% in size); details: recombinant CYP3A4, Luciferin-PPXE luminescence; series mostly up to 57.1 µM
In short: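 Luminescent readout of luciferin produced by CYP3A4 (20 nM) dealkylation of Luciferin-PPXE, 25 uM (its KM). NADPH-driven reaction ran 60 min at RT after 10 min compound preincubation; data scaled to 57 uM ketoconazole as 100% inhibition.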

[9] = biological target: ATP-dependent 6-phosphofructokinase (Trypanosoma brucei brucei) (UniProt O15648); assay: qHTS Assay to Find Inhibitors of T. brucei phosphofructokinase: hit validation (AID 492961; active = well fitted curve in the direction sought with a large enough effect; an effect the other way counts as inactive or inconclusive); details: T. brucei PFK, ADP-Glo luminescence; series mostly up to 51.4 µM
In short: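 Percent activity derived from corrected luminescence, normalized between 0x and 1x enzyme controls, then fitted to concentration-response curves. Conditions: 1.25 nM PFK, 0.1 mM ATP, 0.5 mM F6P, 45 min RT.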

[10] = qHTS profiling for inhibitors of Plasmodium falciparum proliferation (AID 504749; active = well fitted curve in the direction sought with a large enough effect; an effect the other way counts as inactive or inconclusive;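 note: 0% = DMSO vehicle and full inhibition = artemisinin control; nearly all actives have a fitted effect of over 60% in size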); details: P. falciparum in erythrocytes, SYBR Green DNA, 72 h, at 28.7 µM (top of the series)
In short: (§1)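 Quantitative HTS: compounds pinned into medium, infected erythrocytes added (0.3% parasitemia, 2.5% hematocrit), 72 h culture at 37 C under 5% CO2. Saponin/Triton lysis with SYBR Green I, overnight RT, then fluorescence read.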

[11] = system: CP192; assay: as above; details: P. falciparum in erythrocytes, SYBR Green DNA, 72 h; series mostly up to 28.7 µM
In short: as §1

[12] = system: CP203; assay: as above; details: P. falciparum in erythrocytes, SYBR Green DNA, 72 h; series mostly up to 28.7 µM
In short: as §1

[13] = system: W2; assay: as above; details: P. falciparum in erythrocytes, SYBR Green DNA, 72 h; series mostly up to 28.7 µM
In short: as §1

[14] = biological target: Glucocorticoid receptor (Homo sapiens) (UniProt P04150); assay: GR-EFC Redistribution (AID 451; calls by dose curve; note: potency is the fitted concentration of half-maximal effect); details: CHO-K1 GR-EFC translocation, beta-gal luminescence, 2 h
In short: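 CHO-K1 cells stably expressing nuclear-localized β-gal enzyme acceptor and GR fused C-terminally to the enzyme donor fragment; ligand-driven nuclear translocation restores β-gal by complementation. Compounds titrated up to 46 uM final, 2 h at 37 °C; luminescence read.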

[15] = biological target: Glucocorticoid receptor (Homo sapiens) (UniProt P04150); assay: GR-GFP Redistribution (AID 450;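 active = compounds whose dose series gives a full or clear partial fitted curve of increased nuclear translocation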; note: potency is the fitted concentration of half-maximal effect); details: U2OS GR-GFP nuclear translocation, laser cytometry, 2 h
[16] = biological target: Cytochrome P450 2D6 (Homo sapiens) (UniProt P10635); assay: qHTS Assay for Inhibitors and Substrates of Cytochrome P450 2D6 (AID 891; active = well fitted curve in the direction sought with a large enough effect; an effect the other way counts as inactive or inconclusive;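 note: luciferin methyl ether substrate demethylated by CYP2D6 with NADPH regeneration; % is set by controls: 0 for no effect and ±100 for the full control effect; nearly all actives have a fitted effect of over 60% in size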); details: recombinant CYP2D6, luciferin-ME EGE luminescence; series mostly up to 11.4 µM
In short: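 Luminescent read-out of luciferin formed by 5 nM human CYP2D6 demethylating 30 uM Luciferin-ME EGE (Km level) over 60 min at room temperature after NADPH regeneration addition. Data normalized to full inhibition by 1.43 uM quinidine.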

[17] = biological target: Cytochrome P450 2C19 (Homo sapiens) (UniProt P33261); assay: qHTS Assay for Inhibitors and Substrates of Cytochrome P450 2C19 (AID 899; active = well fitted curve in the direction sought with a large enough effect; an effect the other way counts as inactive or inconclusive; note: % is set by controls: 0 for no effect and ±100 for the full control effect; nearly all actives have a fitted effect of over 60% in size); details: recombinant CYP2C19, luciferin-H EGE luminescence; series mostly up to 11.4 µM
In short: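 NADPH-dependent conversion of Luciferin-H EGE (10uM, at KM) by 5nM enzyme in 50mM KPO4, 60 min at 37C following 10 min compound preincubation. Stopped with luciferin detection buffer; luminescence read after 20 min.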

[18] = biological target: Cytochrome P450 2C9 (Homo sapiens) (UniProt P11712); assay: qHTS Assay for Inhibitors and Substrates of Cytochrome P450 2C9 (AID 883; active = well fitted curve in the direction sought with a large enough effect; an effect the other way counts as inactive or inconclusive; note: % is set by controls: 0 for no effect and ±100 for the full control effect; nearly all actives have a fitted effect of over 60% in size); details: recombinant CYP2C9, luciferin-H luminescence, 60 min; series mostly up to 11.4 µM
In short: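 A luminogenic readout tracked human CYP2C9 (10nM) converting deoxyluciferin (100uM, at KM) in 25mM KPO4 during 60 min at 37C with regenerated NADPH. Values normalized to 57uM sulphaphenazole as complete inhibition.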

[19] = biological target: Cytochrome P450 3A4 (Homo sapiens) (UniProt P08684); assay: qHTS Assay for Activators of Cytochrome P450 3A4 (AID 885; active = well fitted curve in the direction sought with a large enough effect; an effect the other way counts as inactive or inconclusive; note: nearly all actives have a fitted effect of over 65% in size); details: recombinant CYP3A4, Luciferin-PPXE luminescence, 60 min; series mostly up to 11.4 µM
In short: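 CYP3A4 activity: Luciferin-PPXE O-dealkylation, 25uM substrate, 200mM KPO4, RT throughout. Read-out is luciferase luminescence; higher values reflect activation.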

Sequence of Lysosomal acid glucosylceramidase (Homo sapiens) (P04062 whole entry, looked up): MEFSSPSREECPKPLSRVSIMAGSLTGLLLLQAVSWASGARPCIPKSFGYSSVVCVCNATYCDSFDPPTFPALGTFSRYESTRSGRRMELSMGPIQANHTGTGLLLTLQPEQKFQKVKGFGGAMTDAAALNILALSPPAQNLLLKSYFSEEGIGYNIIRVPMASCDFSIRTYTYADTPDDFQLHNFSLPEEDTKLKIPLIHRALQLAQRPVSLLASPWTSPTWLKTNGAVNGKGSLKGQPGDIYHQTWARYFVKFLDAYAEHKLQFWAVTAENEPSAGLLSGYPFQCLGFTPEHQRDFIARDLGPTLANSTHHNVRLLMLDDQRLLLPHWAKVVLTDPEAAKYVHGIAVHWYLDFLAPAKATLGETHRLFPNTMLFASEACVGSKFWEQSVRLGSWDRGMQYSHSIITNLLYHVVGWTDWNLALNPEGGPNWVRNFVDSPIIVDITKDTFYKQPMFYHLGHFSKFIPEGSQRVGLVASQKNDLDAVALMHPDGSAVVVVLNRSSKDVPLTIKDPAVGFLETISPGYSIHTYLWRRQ
Sequence of Cytochrome P450 1A2 (Homo sapiens) (P05177 whole entry, looked up): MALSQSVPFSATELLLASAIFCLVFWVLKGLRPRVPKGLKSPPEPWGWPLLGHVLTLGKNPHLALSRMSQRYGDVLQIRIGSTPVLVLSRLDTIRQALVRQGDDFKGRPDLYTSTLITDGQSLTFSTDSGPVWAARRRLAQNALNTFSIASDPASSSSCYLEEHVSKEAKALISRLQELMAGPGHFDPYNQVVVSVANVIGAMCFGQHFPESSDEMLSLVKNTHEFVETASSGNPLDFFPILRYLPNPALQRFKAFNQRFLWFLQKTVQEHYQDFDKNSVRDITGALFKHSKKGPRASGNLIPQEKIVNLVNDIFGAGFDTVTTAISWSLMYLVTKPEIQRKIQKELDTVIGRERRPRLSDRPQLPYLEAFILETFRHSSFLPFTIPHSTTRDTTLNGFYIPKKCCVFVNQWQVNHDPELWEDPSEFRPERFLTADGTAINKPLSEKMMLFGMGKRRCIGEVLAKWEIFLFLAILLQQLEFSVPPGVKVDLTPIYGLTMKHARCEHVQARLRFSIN
Sequence of 3',5'-cyclic-AMP phosphodiesterase 4B (Homo sapiens) (Q07343 whole entry, looked up): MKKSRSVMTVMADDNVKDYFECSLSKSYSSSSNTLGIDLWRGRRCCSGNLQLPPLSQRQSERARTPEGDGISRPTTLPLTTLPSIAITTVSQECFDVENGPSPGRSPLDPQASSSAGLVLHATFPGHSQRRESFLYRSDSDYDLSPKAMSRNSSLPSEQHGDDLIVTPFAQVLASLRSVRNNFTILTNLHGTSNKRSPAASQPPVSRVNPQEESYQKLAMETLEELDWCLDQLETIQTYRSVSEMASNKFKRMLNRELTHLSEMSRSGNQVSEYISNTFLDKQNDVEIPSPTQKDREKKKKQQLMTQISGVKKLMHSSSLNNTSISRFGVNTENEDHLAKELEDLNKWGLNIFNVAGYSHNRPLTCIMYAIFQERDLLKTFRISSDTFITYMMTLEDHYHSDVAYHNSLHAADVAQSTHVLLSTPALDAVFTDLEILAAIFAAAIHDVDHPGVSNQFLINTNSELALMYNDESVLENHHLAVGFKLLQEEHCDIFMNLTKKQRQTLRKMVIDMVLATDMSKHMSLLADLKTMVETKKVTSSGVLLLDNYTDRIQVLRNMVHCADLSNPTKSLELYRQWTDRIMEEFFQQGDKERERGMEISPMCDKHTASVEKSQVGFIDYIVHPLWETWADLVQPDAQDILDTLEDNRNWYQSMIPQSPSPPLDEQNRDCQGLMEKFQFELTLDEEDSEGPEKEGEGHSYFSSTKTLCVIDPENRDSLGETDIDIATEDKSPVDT
Sequence of Glucocorticoid receptor (Homo sapiens) (P04150 whole entry, looked up, the tested form may be a part): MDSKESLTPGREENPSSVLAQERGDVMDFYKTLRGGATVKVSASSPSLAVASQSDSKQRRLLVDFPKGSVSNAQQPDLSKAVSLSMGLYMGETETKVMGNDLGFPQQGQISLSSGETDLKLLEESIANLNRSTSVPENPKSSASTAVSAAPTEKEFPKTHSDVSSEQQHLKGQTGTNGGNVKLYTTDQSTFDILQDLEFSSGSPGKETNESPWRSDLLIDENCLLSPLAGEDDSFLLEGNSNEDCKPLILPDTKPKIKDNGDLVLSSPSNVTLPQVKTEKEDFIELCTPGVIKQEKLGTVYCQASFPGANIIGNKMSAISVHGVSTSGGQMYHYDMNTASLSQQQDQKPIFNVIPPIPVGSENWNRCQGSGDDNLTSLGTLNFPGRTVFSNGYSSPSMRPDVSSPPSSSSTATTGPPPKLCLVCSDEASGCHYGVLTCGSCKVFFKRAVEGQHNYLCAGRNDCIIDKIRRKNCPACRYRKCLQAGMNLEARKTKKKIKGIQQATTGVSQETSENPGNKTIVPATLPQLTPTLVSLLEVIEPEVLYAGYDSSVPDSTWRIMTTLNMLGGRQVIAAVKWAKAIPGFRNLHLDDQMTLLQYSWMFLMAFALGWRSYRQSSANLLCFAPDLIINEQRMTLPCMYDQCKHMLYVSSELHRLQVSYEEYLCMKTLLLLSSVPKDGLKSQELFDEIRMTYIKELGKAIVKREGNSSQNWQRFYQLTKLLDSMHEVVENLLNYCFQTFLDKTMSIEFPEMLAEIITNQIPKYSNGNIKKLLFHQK
Sequence of Cytochrome P450 2C19 (Homo sapiens) (P33261 whole entry, looked up): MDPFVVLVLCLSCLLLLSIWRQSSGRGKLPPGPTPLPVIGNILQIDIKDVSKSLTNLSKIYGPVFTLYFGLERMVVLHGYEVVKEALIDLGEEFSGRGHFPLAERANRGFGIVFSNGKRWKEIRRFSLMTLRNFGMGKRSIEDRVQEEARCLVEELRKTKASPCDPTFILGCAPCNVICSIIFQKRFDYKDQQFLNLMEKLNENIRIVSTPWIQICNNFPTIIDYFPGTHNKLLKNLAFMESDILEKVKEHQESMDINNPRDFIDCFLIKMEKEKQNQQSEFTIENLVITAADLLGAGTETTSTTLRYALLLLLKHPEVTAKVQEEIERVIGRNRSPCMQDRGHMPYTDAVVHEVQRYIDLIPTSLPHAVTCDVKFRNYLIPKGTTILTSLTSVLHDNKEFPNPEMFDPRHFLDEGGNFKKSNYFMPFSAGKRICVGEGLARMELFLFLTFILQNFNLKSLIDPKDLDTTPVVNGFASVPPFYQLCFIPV
Sequence of Cytochrome P450 3A4 (Homo sapiens) (P08684 whole entry, looked up): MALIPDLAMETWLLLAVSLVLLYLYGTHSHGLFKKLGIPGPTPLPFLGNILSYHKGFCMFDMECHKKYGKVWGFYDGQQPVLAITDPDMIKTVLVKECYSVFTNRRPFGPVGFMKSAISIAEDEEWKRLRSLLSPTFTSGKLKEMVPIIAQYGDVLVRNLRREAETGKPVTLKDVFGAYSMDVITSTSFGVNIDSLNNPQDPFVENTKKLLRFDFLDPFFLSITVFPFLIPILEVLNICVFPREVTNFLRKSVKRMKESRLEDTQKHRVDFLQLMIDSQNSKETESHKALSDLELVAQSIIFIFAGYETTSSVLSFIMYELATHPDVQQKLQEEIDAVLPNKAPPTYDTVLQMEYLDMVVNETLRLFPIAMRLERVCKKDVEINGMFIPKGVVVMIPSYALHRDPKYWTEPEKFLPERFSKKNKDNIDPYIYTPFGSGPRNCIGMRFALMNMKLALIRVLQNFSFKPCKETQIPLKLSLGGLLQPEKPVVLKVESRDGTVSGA
Sequence of Cytochrome P450 2D6 (Homo sapiens) (P10635 whole entry, looked up): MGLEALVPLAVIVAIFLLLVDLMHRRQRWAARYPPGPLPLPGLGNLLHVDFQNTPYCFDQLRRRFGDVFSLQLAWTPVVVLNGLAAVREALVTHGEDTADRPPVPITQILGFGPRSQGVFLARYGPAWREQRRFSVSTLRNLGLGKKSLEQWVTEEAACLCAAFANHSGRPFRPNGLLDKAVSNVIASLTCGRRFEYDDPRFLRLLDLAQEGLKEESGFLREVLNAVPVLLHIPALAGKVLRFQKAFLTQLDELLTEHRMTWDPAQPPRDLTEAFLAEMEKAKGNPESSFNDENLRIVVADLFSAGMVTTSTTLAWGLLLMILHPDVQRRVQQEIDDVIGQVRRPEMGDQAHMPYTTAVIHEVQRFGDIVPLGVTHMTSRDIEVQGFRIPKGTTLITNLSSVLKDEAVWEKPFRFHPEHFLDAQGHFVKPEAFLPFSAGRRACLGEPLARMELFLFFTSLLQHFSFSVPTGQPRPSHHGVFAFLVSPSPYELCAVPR
Sequence of Cytochrome P450 2C9 (Homo sapiens) (P11712 whole entry, looked up): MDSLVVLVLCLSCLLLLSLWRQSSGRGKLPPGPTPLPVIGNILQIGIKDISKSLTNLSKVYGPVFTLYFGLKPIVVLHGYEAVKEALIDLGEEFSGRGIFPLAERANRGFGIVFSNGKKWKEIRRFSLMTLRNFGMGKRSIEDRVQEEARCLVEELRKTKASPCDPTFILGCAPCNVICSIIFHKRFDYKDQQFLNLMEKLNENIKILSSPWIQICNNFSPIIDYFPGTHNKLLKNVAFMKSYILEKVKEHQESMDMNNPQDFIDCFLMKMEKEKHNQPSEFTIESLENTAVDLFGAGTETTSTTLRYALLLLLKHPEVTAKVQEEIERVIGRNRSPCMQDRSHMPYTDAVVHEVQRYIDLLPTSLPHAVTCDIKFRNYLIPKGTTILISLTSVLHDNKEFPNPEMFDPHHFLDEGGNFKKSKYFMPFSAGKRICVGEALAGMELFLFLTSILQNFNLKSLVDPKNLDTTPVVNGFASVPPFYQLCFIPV

N[C@@H](Cc1ccccc1)C(=O)O
Potency [1]: > 11.4 µM
activity change, negative = inhibition [2]: 3.61%
Potency [3]: inactive
activity change, negative = inhibition [4]: 14.5%
activity, negative = inhibition [5]: 12.6%
Potency [6]: inactive
Potency [7]: inactive
Potency [8]: inactive
outcome [9]: inactive
activity, negative = inhibition ([10]; parasite line A): 4.49%
activity, negative = inhibition ([10]; parasite line B): -0.635%
Potency [11]: inactive
Potency [12]: inactive
Potency [13]: inactive

CCOC(=O)c1cnc(N(C)C)nc1SC(=N)N
Potency [1]: > 11.4 µM
activity change, negative = inhibition [2]: -8.3%
activity change, negative = inhibition [3]: -22.6% [at 2.29 µM]
activity change, negative = inhibition [4]: 11.3%
activity, negative = inhibition [5]: -0.214%
Potency [14]: > 9.22 µM
Potency [6]: inactive
Potency [7]: inactive

O=C(O)c1nnsc1-c1csnn1
Potency [1]: > 11.4 µM
activity change, negative = inhibition [2]: 2.29%
Potency [3]: inactive
activity change, negative = inhibition [4]: 4.42%
Potency [15]: > 46 µM
Potency [14]: > 9.22 µM
Potency [6]: inactive
Potency [7]: inactive

CC[C@@]1([N+](=O)[O-])C[C@H]2C=C[C@@H]1C2
Potency [1]: > 11.4 µM
activity change, negative = inhibition [2]: 9.4%
activity change, negative = inhibition [3]: -12.9% [at 2.29 µM]
activity change, negative = inhibition [4]: 4.68%
activity, negative = inhibition [5]: 3.53%
Potency [14]: > 9.22 µM
Potency [6]: inactive
Potency [7]: inactive
Potency [16]: inactive
Potency [17]: inactive

CC1=NN(c2ccc(S(=O)(=O)O)cc2)C(=O)/C1=C\c1ccc(Cl)cc1
Potency [1]: > 11.4 µM
activity change, negative = inhibition [2]: 3.84%
activity change, negative = inhibition [3]: -8.9% [at 2.29 µM]
activity change, negative = inhibition [4]: 7.84%
activity, negative = inhibition [5]: -1.78%
Potency [6]: inactive
Potency [7]: inactive

CCN(CC(=O)O)CC(=O)O
Potency [1]: > 11.4 µM
activity change, negative = inhibition [2]: -0.0102%
Potency [3]: inactive
activity change, negative = inhibition [4]: 0.338%
activity, negative = inhibition [5]: 13.7%
Potency [14]: > 9.22 µM
Potency [6]: inactive
Potency [7]: inactive

O=C1Nc2ccccc2C1=Nc1ccc(S(=O)(=O)Nc2nccs2)cc1
Potency [1]: > 11.4 µM
activity change, negative = inhibition [2]: -7.86%
Potency [3]: inactive
activity change, negative = inhibition [4]: 12.8%
activity, negative = inhibition [5]: -9.11%
Potency [14]: > 9.22 µM
Potency [6]: inactive
Potency [7]: inactive

CC1(C)[C@@H]2CC[C@]1(C)[C@@H](OC(=O)/C=C\c1ccccc1)C2
Potency [1]: > 11.4 µM
activity change, negative = inhibition [2]: 5.51%
activity change, negative = inhibition [3]: -3.4% [at 2.29 µM]
activity change, negative = inhibition [4]: -17.9%
activity, negative = inhibition [5]: 21.7%
Potency [14]: > 9.22 µM
Potency [6]: inactive
Potency [7]: inactive

O=C(O)CC(CC(=O)O)n1cccc1
Potency [1]: > 11.4 µM
activity change, negative = inhibition [2]: 5.34%
Potency [3]: inactive
activity change, negative = inhibition [4]: 8.97%
activity, negative = inhibition [5]: -7.74%
Potency [14]: > 9.22 µM
Potency [6]: inactive
Potency [7]: inactive
Potency [18]: inactive
activity change, negative = inhibition [8]: -36.6% [at 11.4 µM]
Potency [16]: inactive
Potency [17]: inactive

O=C(O)Cc1cc(Cl)ccc1O
Potency [1]: > 11.4 µM
activity change, negative = inhibition [2]: -8.98%
Potency [3]: inactive
activity change, negative = inhibition [4]: -0.2%
activity, negative = inhibition [5]: 20.2%
Potency [14]: > 9.22 µM
Potency [6]: inactive
Potency [7]: inactive

COC(=O)N1CCC2(CCCN(Cc3cc(C(F)(F)F)cc(C(F)(F)F)c3)C2)CC1
Potency [1]: > 11.4 µM
activity change, negative = inhibition [2]: 12%
Potency [3]: inactive
activity change, negative = inhibition [4]: 0.959%
activity, negative = inhibition [5]: -1.27%
Potency [14]: > 46 µM
Potency [6]: inactive
Potency [7]: inactive

O=C(O)CCc1c2ccc(=O)c(O)c-2oc2c(O)c(O)ccc12
Potency [1]: > 11.4 µM
activity change, negative = inhibition [2]: 3.21%
activity change, negative = inhibition [3]: -4% [at 2.29 µM]
activity change, negative = inhibition [4]: 17.3%
Potency [15]: > 46 µM
Potency [14]: > 9.22 µM
Potency [6]: inactive
Potency [7]: inactive

O[C@]1(c2ccccc2)c2ccccc2NC2=NCCN21
Potency [1]: > 11.4 µM
activity change, negative = inhibition [2]: 12.3%
Potency [3]: inactive
activity change, negative = inhibition [4]: -13.7%
Potency [15]: > 46 µM
Potency [14]: > 9.22 µM
Potency [6]: inactive
Potency [7]: inactive

Cc1[nH]c2ccccc2c1-c1cc(-c2cc(-c3c(C)[nH]c4ccccc34)on2)no1
Potency [1]: > 11.4 µM
activity change, negative = inhibition [2]: 5.07%
Potency [3]: 398 nM (active)
activity change, negative = inhibition [4]: -7.58%
activity, negative = inhibition [5]: -1.93%
Potency [14]: > 9.22 µM
Potency [6]: inactive
Potency [7]: inactive
Potency [18]: inactive

CC(=O)N[C@@H]1CONC1=O
Potency [1]: > 11.4 µM
activity change, negative = inhibition [2]: 10.9%
Potency [3]: inactive
activity change, negative = inhibition [4]: 5.02%
Potency [15]: > 46 µM
Potency [14]: > 9.22 µM
Potency [6]: inactive
Potency [7]: inactive

O=C1O[C@@H]([C@H](O)[C@H](O)[C@H](O)CO)[C@@H](O)[C@@H]1O
Potency [1]: > 11.4 µM
activity change, negative = inhibition [2]: 21.3%
Potency [3]: inactive
activity change, negative = inhibition [4]: 6.28%
activity, negative = inhibition [5]: -13.5%
Potency [15]: > 46 µM
Potency [6]: inactive
Potency [7]: inactive
Potency [17]: inactive

O=C(O)CS(=O)c1ccc2c3c(cccc13)C(=O)c1ccccc1-2 (stereo not given)
Potency [1]: > 11.4 µM
activity change, negative = inhibition [2]: -22.7%
Potency [3]: 63.1 nM (active)
activity change, negative = inhibition [4]: -13.9%
activity, negative = inhibition [5]: 1.69%
Potency [14]: > 9.22 µM
Potency [6]: inactive
Potency [7]: inactive
Potency [19]: inactive
